Source: PubChem
PLK1 PBD inh – blocks phosphopeptide binding to human PLK1 polo-box domain; P53350; Plk1 PBD binding of FITC phosphopeptide, fluorescence polarization; Potency, µM, inactives show max response, negative = inhibition, actives largely listed as inhibitors; actives 2.8% (n = 360,000); further: series mostly up to about 57 µM; nearly all actives have a fitted effect of over 65% in size
KAT2A inh – inhibitors of human GCN5L2 histone acetyltransferase. GCN5L2 HAT assay, ThioGlo1 CoA-SH fluorescence. Q92830. AID 504327. actives 0.21% (n = 390,000). Potency, µM (top dose mostly 58.9 µM), without a hit: top-dose activity change, negative = inhibition, actives largely listed as inhibitors
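Free CoA generated was detected with ThioGlo1 (50uM) fluorescence at Ex340nm/Em540nm, read immediately and after 20 min at room temperature. Enzyme, 20 nM in HEPES pH 7.5 buffer, saw compounds 15 min before adding 75uM H3(1-25) peptide and 70uM acetyl-CoA.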
VDR inh – vitamin D3 receptor (human) inhibition; P11473; VDR-SRC2-3 peptide fluorescence polarization, 2 h; Potency, µM, inactives show max response, negative = inhibition, most hits filed as inhibitors; actives 0.93% (n = 400,000); AID 504847
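Signal is fluorescence polarization, reporting how far test compounds block the interaction of VDR with the SRC2-3 coregulator peptide after a 2 h room-temperature incubation.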
ALOX12 inh – ALOX12 (human) lipoxygenase inhibition. P18054. purified 12hLO, xylenol orange hydroperoxide absorbance. Potency, µM (top dose mostly 108 µM), inactives show at the top dose activity change, negative = inhibition, hits mostly inhibitors. actives 1.1% (n = 580,000). AID 1671190
Target sequence (P18054 whole entry, looked up): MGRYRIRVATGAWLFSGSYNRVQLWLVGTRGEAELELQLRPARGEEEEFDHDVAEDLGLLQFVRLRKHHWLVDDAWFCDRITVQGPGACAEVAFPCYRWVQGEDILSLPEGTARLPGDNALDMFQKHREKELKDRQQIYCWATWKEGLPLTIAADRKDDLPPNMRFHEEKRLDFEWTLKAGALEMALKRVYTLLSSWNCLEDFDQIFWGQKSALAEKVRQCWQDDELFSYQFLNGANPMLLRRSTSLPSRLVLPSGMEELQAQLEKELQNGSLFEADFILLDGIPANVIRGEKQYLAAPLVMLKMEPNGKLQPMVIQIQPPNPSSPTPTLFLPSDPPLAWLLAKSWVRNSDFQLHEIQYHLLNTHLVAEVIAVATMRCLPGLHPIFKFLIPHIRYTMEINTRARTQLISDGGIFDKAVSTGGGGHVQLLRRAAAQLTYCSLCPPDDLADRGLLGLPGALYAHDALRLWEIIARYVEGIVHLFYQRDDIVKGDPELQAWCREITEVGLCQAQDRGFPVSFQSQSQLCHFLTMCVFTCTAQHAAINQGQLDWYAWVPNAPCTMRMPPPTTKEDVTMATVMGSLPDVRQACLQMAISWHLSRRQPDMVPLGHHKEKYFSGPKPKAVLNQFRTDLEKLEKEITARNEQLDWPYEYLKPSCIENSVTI
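Hydroperoxide product was detected by ferrous iron/xylenol orange as the 573 to 405 nm absorbance ratio. Arachidonic acid at 40 uM (final) was turned over for 30 min at room temperature by 150 nM human 12hLO, pH 7.0 Hepes buffer, after 15 min compound preincubation.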
TbPYK confirm – Trypanosoma brucei pyruvate kinase inhibition, cherry-pick confirmation; shares compounds with PLK1 PBD inh; actives 67% (n = 890); Potency, µM (titrated, usually from 76.9 µM), inactives show top-dose activity change, negative = inhibition, most hits filed as inhibitors; recombinant TbPYK, Kinase-Glo ATP luminescence; AID 720569; further: nearly all actives have a fitted effect of over 70% in size
TbPYK ADP-Glo – TbPYK inhibition, orthogonal confirmation | actives 62% (n = 890) | Potency, µM (titrated, usually from 76.9 µM), for the others: top-dose activity change, negative = inhibition, actives largely listed as inhibitors | shares compounds with PLK1 PBD inh | recombinant TbPYK, ADP-Glo luminescence, 60 min; further: nearly all actives have a fitted effect of over 75% in size
Active calls of the source: *; ? = inconclusive; · = no result shown; [ ] = another dose, or the depositor's remark. Most compounds without a hit are left out; they make up all but 3% or so of the library. The call rests on the fitted dose curve; in most records, active means well fitted curve in the direction sought with a large enough effect; inconclusive means small, poorly fitted or top-dose-only effect, or another doubt; inactive means no such curve, though single readings can be large; an effect the other way counts as inactive or inconclusive. On the % scale 0 is the no-effect control and ±100 the full control effect; potency means the concentration at half of the fitted maximal effect.

SMILES	PLK1 PBD inh	KAT2A inh	VDR inh	ALOX12 inh	TbPYK confirm	TbPYK ADP-Glo
Cn1nnnc1Sc1ncnc2scc(-c3ccccc3C(F)(F)F)c12	·	?	-20%	?	13µM*	28µM*
COC(=O)c1sc(NC(=O)c2cc(-c3ccccc3)nc3ccccc23)c(C#N)c1C	2.7µM*	?	?	-27%	7.1µM*	7.1µM*
S=C(NCc1ccccc1)NNc1nc2ccccc2[nH]1	17µM*	?	25µM*	32µM*	?	18µM*
COCCn1c(=S)[nH]c2sc3c(c2c1=O)CCCC3	-14%	-24%	-18%	?	10µM*	10µM*
Cc1cc(C)c(C#N)c(SC2CCCCC2=O)n1 (stereo not given)	-13%	-3%	-1%	?	14µM*	18µM*
O=c1cc(NCc2ccccc2)[nH]c(=O)[nH]1	5%	·	-2%	-5%	?	?
Cc1cccc(NC2=C(NC(=O)c3ccccc3)C(=O)c3ccccc3C2=O)c1	?	-9%	?	14µM*	14µM*	11µM*
O=C(O)COc1ccc(-c2nccc3c2C(=O)N(Cc2c[nH]c4ccccc24)CC(CNC(=O)Cc2ccc(Cl)cc2)O3)cc1 (stereo not given)	·	·	·	5%	·	·
COc1ccc(OC)c(NC(=O)CN2C(=O)NC(c3ccc(Cl)cc3)C3=C2COC3=O)c1 (stereo not given)	·	·	·	9%	·	·
O=C1C=CC(=O)N1CCCCCCN1C(=O)C=CC1=O	3.4µM*	0%	3.2µM*	?	7.1µM*	7.1µM*
O=C1OC(Nc2ccc3c(c2)OCO3)c2ccccc21 (stereo not given)	-15%	-7%	-8%	?	0.5µM*	13µM*
NC(=O)c1ccc(COC(=O)c2cc3ccccc3[nH]2)cc1	·	·	·	-38%	·	·
CN1C(=CC=C2C=C(I)C(=O)C(I)=C2)C(C)(C)c2ccccc21	55%	-10%	6%	·	?	6%
Cc1nc(SCc2ccc(O)c([N+](=O)[O-])c2)c([N+](=O)[O-])[nH]1	-30%	14µM*	?	?	?	13µM*
COCCn1c(SCCN2CCOCC2)nc2c1c(=O)[nH]c(=O)n2C	12µM*	2%	?	-24%	10µM*	14µM*
CCOc1cc(CNC(=O)c2ncoc2-c2ccc(C)s2)cc(OCC)c1OCC	·	·	·	-26%	·	·
COc1ccc(Cc2c(-c3ccco3)nc3ccc(Br)cn23)c(C)c1	24µM*	·	·	?	?	?
O=C(NCCc1cccc(F)c1)C1CCN(S(=O)(=O)c2ccc(F)cc2)CC1	-2%	2%	-2%	?	·	·
c1cncc(Nc2nc(-c3cccs3)cs2)c1	19µM*	-14%	?	?	-21%	?
COc1ccc(S(=O)(=O)N(C(C)=O)c2ccc3oc(=O)sc3c2)cc1	-27%	-29%	79µM*	?	?	16µM*
Cc1cc(C)nc(Sc2nc(Cl)nc(N(c3ccccc3)c3ccccc3)n2)n1	13µM*	40%	22µM*	0%	?	35µM*
O=C(NCCn1nc(-c2ccccc2)ccc1=O)c1ccc(Br)cc1	·	·	·	48%	·	·
COc1ccc(N2CSC3=C(C#N)C(c4cc(OC)c(OC)cc4OC)CC(=O)N3C2)c(OC)c1 (stereo not given)	12µM*	-22%	45µM*	28µM*	0.63µM*	2.8µM*
O=c1[nH]c2ccc(Cl)cc2c(-c2ccccc2)c1SC(=S)N1CCCCC1	12µM*	-1%	?	?	5.6µM*	7.9µM*
O=c1[nH]c(=O)n(C2CC(O)C(CO)O2)cc1Br (stereo not given)	-1%	·	6%	-11%	13µM*	28µM*
SMILES	PLK1 PBD inh	KAT2A inh	VDR inh	ALOX12 inh	TbPYK confirm	TbPYK ADP-Glo
O=C(COc1ccccc1)NC1CCCc2c1[nH]c1c(Cl)cccc21 (stereo not given)	·	·	·	25%	·	·
CCOc1ccc(-c2c(=O)n(O)c3ccccc3[n+]2[O-])cc1	?	-16%	-6%	0%	?	-15%
COc1ccccc1Cc1c(-c2ccco2)nc2c(C)cc(Br)cn12	12µM*	·	·	·	-14%	-26%
O=c1c2sc3ccccc3c2[nH]c(=S)n1CCN1CCOCC1	-12%	-19%	6%	?	4µM*	5.6µM*
O=C(OCC(=O)N(Cc1ccccc1)Cc1ccccc1)c1ccc2ccccc2n1	·	·	·	14%	·	·
CC1CCN(C(=S)NC(=O)c2cccs2)CC1	-1%	-10%	7%	-24%	?	14µM*
CCOc1ccccc1N1CSC2=C(C#N)C(c3c(OC)ccc4ccccc34)CC(=O)N2C1 (stereo not given)	19µM*	28µM*	?	3.2µM*	1.4µM*	1.8µM*
CCOC(=O)C1=C(N)N(c2ccccc2)C(=O)C1	3µM*	93%	25µM*	19%	-2%	-2%
NS(=O)(=O)c1ccc(NC(=S)N2CCN(Cc3ccc(Cl)c(Cl)c3)CC2)cc1	-12%	-7%	-2%	-1%	·	·
Cc1ccc(S(=O)(=O)N2CCN(Cc3coc(-c4cccs4)n3)CC2)cc1	·	·	·	-20%	·	·
Cc1ccc(C(=S)N2CCN(Cc3ccccc3)CC2)cc1	8.4µM*	-6%	?	-1%	8.9µM*	13µM*
Fc1cccc(CSC2=NCCS2)c1	·	·	·	6%	·	·
COCCN(Cc1cc2cccc(C)c2n2nnnc12)C(=O)C(F)(F)F	-5%	-5%	-16%	0%	3%	-8%
O=C(NC1CCCCCC1)c1cc2c(s1)-c1ccsc1CC2	·	·	·	-15%	·	·
S=c1[nH]nc(COc2ccccc2)n1/N=C/c1cccs1	-26%	-16%	-14%	?	·	·
O=C(Nc1cccc(S(=O)(=O)N2CCCCCC2)c1)c1cccc2cccnc12	·	·	·	-4%	·	·
CCOc1ccc(-c2nc(SCC(=O)c3ccccc3)n[nH]2)cc1	·	-10%	-2%	?	·	·
O=C(/C=C/c1cccnc1)c1cc2ccc1CCc1ccc(cc1)CC2	·	·	·	22%	·	·
O=C(c1ccc2ncsc2c1)N(Cc1ccccc1)Cc1ccco1	·	·	·	-16%	·	·
NS(=O)(=O)c1cccc2c1C(=O)c1cccc(O)c1C2=O	·	·	·	-17%[57.4 µM]	·	·
COC(=O)/C(=N\Nc1ccccc1)Sc1nnc(-c2ccc(OC)cc2)n1C	-4%	-2%	-4%	?	18µM*	18µM*
Cc1nc(-c2c3n(c(=O)n(Cc4ccc(OC(F)(F)F)cc4)c2=O)CCCC3)no1	·	·	·	37%	·	·
Cc1ccc(-c2nc(N)s[n+]2-c2ccccc2)cc1	3.8µM*	6.3µM*	-25%	?	2.2µM*	6.3µM*
CNc1nc(-c2ccccc2)[n+](-c2ccc(C)cc2)s1	1.5µM*	7.9µM*	?	7.1µM*	1µM*	1.8µM*
OCc1cc(-c2ccccc2)n[nH]1	·	·	·	9%	·	·
